Source: PubChem (National Center for Advancing Translational Sciences (NCATS))
The list is not random: actives were taken first. Their share in the collection is about 5.7%.
ATXN2 expr inh: Primary qHTS for Inhibitors of ATXN expression. HEK-293 ATXN2-luciferase reporter, luminescence, 24 h. Potency, µM (series often up to 57 µM), hits mostly inhibitors. hit rate 0.72% among 360,000. AID 1745845, 2022; further: nearly all actives have a fitted effect of over 55% in size
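ATXN2-luciferase reporter cells (luciferase flanked by upstream and downstream ATXN2 gene portions) were treated 24 h at 37 °C with compounds at up to 57 uM. SteadyGlo luminescence gave expression; GF-AFC fluorescence gave viability.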
TGFb inhibitor: qHTS for Inhibitors of TGF-b | HepG2 CAGA-GFP TGF-b/SMAD3 reporter, GFP fluorescence, 18 h; TGF-beta stimulated, 500 pg/mL final | Potency, µM (highest dose often 46.1 µM), actives largely listed as inhibitors | hit rate 1.2% among 410,000; further: nearly all actives have a fitted effect of over 65% in size
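TGF-beta reporter screen: HEPG2 CAGA-GFP, 1% FBS, 500 pg/mL TGF-beta final, 18 h; per-cell GFP summed per well; curves fitted and categorized by class.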
HepG2 tox: qHTS for Inhibitors of TGF-b: Cytotox Counterscreen; HepG2 CAGA-GFP viability, ATP luminescence, 18 h; Potency, µM (highest dose often 46.1 µM), most hits filed as cytotoxic; hit rate 0.76% among 410,000; AID 588856, 2011
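HepG2 CAGA-GFP cells (1000/well, DMEM with 1% FBS) received compound, then TGF-beta at 500 pg/mL final, and were incubated 18 hours at 37 degrees C. Viability was read by CellTiter-Glo luminescence. Media-only wells were set as complete cell-killing and DMSO as no toxicity.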
IL-1B inflam inh: qHTS for Inhibitors of Inflammasome Signaling: IL-1-beta AlphaLISA Primary Screen; THP-1 LPS/ATP IL-1B secretion, AlphaLISA, 16 h; stronger effect = lower value; activity change, % at 57.5 µM; hit rate 4.7% among 360,000; AID 743279, 2014; in the data active means activity change below about -50%; inconclusive means mostly about -30% to -49%
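Secreted IL-1B measured by AlphaLISA bead assay after 16 h compound exposure of THP-1 cells; compounds (final up to 57.5 uM) added 1 h before LPS (250 ng/mL) and ATP (1.25 mM) stimulation; lower signal means less secretion.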
S2 tox: Viability Counterscreen for Primary qHTS for Inhibitors of ATXN expression. hit rate 0.49% among 400,000. S2 cells (HEK-293 line with an ATXN2-luciferase reporter) viability, CellTiter-Fluor protease fluorescence, 24 h. Potency, µM (highest dose often 56.7 µM), hits mostly cytotoxic; further: nearly all actives have a fitted effect of over 40% in size
Large screens that a line does not name were inactive; ! = a repeat was not active. Unless noted, the call rests on the fitted dose curve; in most records, active means well fitted curve in the direction sought with a large enough effect; inconclusive means small, poorly fitted or top-dose-only effect, or another doubt; inactive means no such curve, though single readings can be large; an effect the other way counts as inactive or inconclusive.

CC(=O)C1=NN(c2ccccc2)C(c2cccs2)N1c1ccc(N(C)C)cc1 (centres undefined)	ATXN2 expr inh inconclusive, TGFb inhibitor inconclusive, IL-1B inflam inh -72, S2 tox inconclusive
O=C1CSC(=S)N1c1cccnc1	none
Cc1cc(C)nc(/N=C(\N)N(Cc2ccccc2)Cc2ccccc2)n1	TGFb inhibitor inconclusive, IL-1B inflam inh -72
Clc1ccc(NCc2nc3ccccc3n2CCOc2ccccc2)cc1	TGFb inhibitor inconclusive (no result: IL-1B inflam inh)
CCOc1ccc(S(=O)(=O)Nc2cccc(-c3ccc(OCC)nn3)c2)cc1	S2 tox inconclusive (no result: IL-1B inflam inh)
Cc1ncc2c(c1CNC(=O)c1cncs1)CCN(C(=O)c1csc(-c3cccs3)n1)C2	none (no result: ATXN2 expr inh, TGFb inhibitor, HepG2 tox, IL-1B inflam inh)
Cc1[nH]c2ccccc2c1C(c1ccccn1)N1CCC(C)CC1 (centres undefined)	IL-1B inflam inh -107
Cc1[nH]c2ccccc2c1C(c1ccccn1)N1CCCC1 (centres undefined)	none
Cc1ccc2nc(N(CCCN(C)C)C(=O)c3ccc(S(=O)(=O)N4CCCCCC4)cc3)sc2c1	ATXN2 expr inh inconclusive, TGFb inhibitor inconclusive, HepG2 tox 16µM (no result: IL-1B inflam inh)
CCOc1ccc(-c2[nH]ncc2-c2ccc(Cl)cc2)c(O)c1	TGFb inhibitor inconclusive, S2 tox inconclusive (no result: ATXN2 expr inh)
COc1ccc(-n2c(CCc3ccccc3)nnc2SCC(=O)c2ccccc2)cc1	IL-1B inflam inh -79.6
COc1cccc(CNCc2ccc(OC)c3ccccc23)c1OC	TGFb inhibitor inconclusive, IL-1B inflam inh -84.1
O=C(CSc1ncnc2c1nnn2Cc1ccccc1)NC1CCCC1	TGFb inhibitor inconclusive, IL-1B inflam inh inconclusive
O=C(C[n+]1cc(Br)cc(Br)c1)c1ccc2ccccc2c1	none (no result: ATXN2 expr inh, IL-1B inflam inh, S2 tox)
O=C(NCC1Cc2cccc(-c3cnccn3)c2O1)c1ccc(F)c(Cl)c1 (centres undefined)	none (no result: ATXN2 expr inh, TGFb inhibitor, HepG2 tox, IL-1B inflam inh)
Cc1ccc2nc(/C(C#N)=C\c3cc(O)ccc3[N+](=O)[O-])[nH]c2c1	none
CCOc1ccccc1Nc1cc(C)nc2ccccc12	none (no result: ATXN2 expr inh)
CCOC(=O)C1=C[C@]2(CC)CCCN3CCc4c(n1c1ccccc41)[C@@H]32	ATXN2 expr inh 30.6µM!, S2 tox inconclusive
O=C(Nc1cccc(NC(=O)c2cccs2)c1)c1ccc(F)cc1	IL-1B inflam inh -61, S2 tox inconclusive
CCOC(=O)N1CCN(Cc2ccc3c(c2)CN(C(=O)c2ccc(C#CC(C)(C)O)o2)CCO3)CC1	none (no result: ATXN2 expr inh, TGFb inhibitor, HepG2 tox, IL-1B inflam inh)
Cc1[nH]n(-c2ccccc2)c(=O)c1N=Nc1nccs1	ATXN2 expr inh 22µM, TGFb inhibitor inconclusive (no result: S2 tox)
CC(C)C[C@@H](CNCC(=O)[C@H](CC(C)C)NC(=O)c1[nH]cnc1C(=O)N[C@@H](C)CN)NC(=O)c1nc[nH]c1C(=O)N[C@@H](CC(C)C)C(=O)O	none
Cc1ccc(NC(=O)/C=C/c2ccc(S(=O)(=O)N3CCOCC3)cc2)cc1S(=O)(=O)N(C)C	ATXN2 expr inh 28.2µM, S2 tox inconclusive
COc1ccc(C(=O)N/C(=C\c2cccs2)c2nc3ccccc3[nH]2)cc1OC	none
COc1ccc(C(OCC(O)CNCCc2ccccc2)c2ccc(OC)cc2)cc1 (centres undefined)	ATXN2 expr inh inconclusive, TGFb inhibitor inconclusive, IL-1B inflam inh -107, S2 tox inconclusive
CCOC(=O)CNC(=O)CSc1nc(-c2ccc(C)cc2)ns1	IL-1B inflam inh -151.7 (no result: ATXN2 expr inh)
COc1ccc(Cl)c2sc(NC(=O)c3ccc(S(=O)(=O)N4CCOCC4)cc3)nc12	none (no result: IL-1B inflam inh)
Cc1ccsc1C1Cc2c(C(=O)NCc3cccnc3)c(=O)cc(C)n2-c2ccccc2S1 (centres undefined)	none (no result: ATXN2 expr inh, TGFb inhibitor, HepG2 tox, IL-1B inflam inh)
CCCC(=O)C1=C(c2ccc(C)cc2)N(C(=O)CCC)n2cnnc2S1	TGFb inhibitor inconclusive, HepG2 tox 20µM (no result: ATXN2 expr inh, IL-1B inflam inh, S2 tox)
CC1CCc2c(sc(NC(=O)c3ccc(-c4ccccc4[N+](=O)[O-])o3)c2C#N)C1 (centres undefined)	IL-1B inflam inh -63
COc1ccc(N2CCN(c3oc(/C=C/c4cc(OC)c(OC)c(OC)c4)nc3C#N)CC2)cc1	none (no result: ATXN2 expr inh, IL-1B inflam inh, S2 tox)
CN1CCN(C(=O)CCN2C(=O)/C(=C\c3ccc(F)cc3)SC2=S)CC1	ATXN2 expr inh inconclusive, TGFb inhibitor inconclusive, IL-1B inflam inh -99.2 (no result: S2 tox)
COc1ccccc1CNC(=O)C12CC3CC(CC(C3)C1)C2	none
NC(=O)CCCn1c(C(=O)c2ccc(Cl)cc2)c2ccc(C(F)(F)F)cc2[n+]1[O-]	S2 tox inconclusive
Cc1ccc(-n2ccn(CC(=O)c3ccc(F)cc3)c(=O)c2=O)cc1C	none (no result: ATXN2 expr inh, IL-1B inflam inh, S2 tox)
O=[N+]([O-])c1ccc(N=Nc2ccc(O)c3ccccc23)cc1	ATXN2 expr inh inconclusive, TGFb inhibitor inconclusive, HepG2 tox 13µM, IL-1B inflam inh -76, S2 tox inconclusive
COc1ccc(/C=C2/CCc3ccccc3C2=O)cc1OC	IL-1B inflam inh -99, S2 tox inconclusive
COc1cccc(/C=N/NC(=O)c2cnccn2)c1OC	HepG2 tox 13µM
CN(C)CCN(Cc1ccco1)C(=O)c1oc2ccccc2c1NC(=O)COc1ccccc1	IL-1B inflam inh -50.4
CN(C)CCCN(C(=O)C1=COCCO1)c1nc2ccc(Br)cc2s1	ATXN2 expr inh inconclusive, TGFb inhibitor inconclusive, IL-1B inflam inh -68, S2 tox inconclusive
CN(C(=O)COc1ccc(Br)cc1Cl)C1CCCCC1	IL-1B inflam inh -52
Cc1ccc(S(=O)(=O)C2(C(=O)Nc3ccc(Cl)c(C(F)(F)F)c3)CC2)cc1	TGFb inhibitor 11µM, S2 tox inconclusive (no result: IL-1B inflam inh)
CC(C)(C)OC(=O)N1CCC(c2c(C(=O)NCCN3CCc4ccccc4C3)cnn2-c2ccc(F)cc2)CC1	TGFb inhibitor inconclusive (no result: IL-1B inflam inh)
COc1ccc(CN(CCC(c2ccc3c(c2)OCO3)c2ccccc2OC)C(C)=O)cc1 (centres undefined)	TGFb inhibitor 12.6µM (no result: ATXN2 expr inh, IL-1B inflam inh, S2 tox)
Cc1ccc(OCC(=O)N/N=C/c2cn(C)c3ccccc23)cc1	none
CCOC(=O)c1[nH]c2ccccc2c1NC(=O)c1cc(OC)cc(OC)c1	none (no result: IL-1B inflam inh)
N#Cc1ccc(NC(=O)Cn2cnc([N+](=O)[O-])c2)cc1	none
COc1cc(/C=C(\C#N)c2nc3ccc(C)cc3[nH]2)c([N+](=O)[O-])cc1OC	IL-1B inflam inh -89.1
O=S1(=O)c2ccccc2N(Cc2ccc(Cl)cc2F)c2ccccc21	none (no result: IL-1B inflam inh)
FC(F)(F)c1nnc(-c2ccccc2)nc1Sc1ccccc1	ATXN2 expr inh inconclusive, TGFb inhibitor inconclusive, IL-1B inflam inh -121 (no result: S2 tox)
